# High-throughput results: PubChem, National Center for Advancing Translational Sciences (NCATS)
# Pf Dd2 growth: blocks in vitro growth of P. falciparum Dd2 | 120,000 tested, 4.3% active | Potency, µM (series often up to 28.9 µM), without a hit: at the highest dose activity, negative = inhibition, actives largely listed as inhibitors | P. falciparum Dd2 growth, SYBR Green, 72 h | AID 1347417; active means well fitted inhibition curve with a large enough effect;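 further: plate controls were DMSO vehicle for no effect and reference drug for full effect; nearly all actives have a fitted effect of over 65% in size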
#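 Infected erythrocytes (Dd2, 0.3% parasitemia, 2.5% hematocrit final) are added to compound in RPMI-1640/Albumax II medium, grown 72 h at 37C in low oxygen, then lysed with saponin/Triton-X containing SYBR Green and read by fluorescence.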
# * marks the source's active call; other numbers are inactive results; i = inactive; [ ] = remark or other dose. The sample as a whole holds a higher share of hits than the screen did. Potency means the concentration at half of the fitted maximal effect.
SMILES,Pf Dd2 growth
COc1ccc(-c2cc(C[C@@H]3C[C@H](NCc4ccncc4)C3(C)C)no2)cc1,-16%[44.1 µM]
CN(C)c1ccc(C(=O)N2CCC3(CC2)N=C(c2cccc(Br)c2)NO3)cc1,37%
CC(C)C(=O)N1CCC(N2CC(OCC3CC3)C23CCCCC3)CC1 (stereo not given),3.2µM*
COc1cccc(C2C(C(=O)Nc3ccc(Cl)cc3)=C(C)Nc3c(C(=O)Nc4ccccc4)cnn32)c1OC (stereo not given),13µM*
Cc1nn(-c2ccccc2)c(C)c1S(=O)(=O)N[C@@H]1[C@@H](N)[C@H]2CCO[C@H]21,-9%
Cc1ccc(OCc2nc(C3CN(C(=O)C4CCCO4)C3)no2)cc1 (stereo not given),8%
Cc1cc(F)ccc1NC(=O)CN1C(=O)NC2(CCC(C(C)(C)C)CC2)C1=O (stereo not given),-22%
COc1ccc(C(=O)N2CCC(n3cc(-c4nc(C(C)C)no4)nn3)C2)cc1 (stereo not given),i
COc1cccc(C(=O)Nc2nc(-c3ccc(Br)cc3)ns2)c1,11%
CN1C(=O)C2(c3ccccc31)N(c1ccc(F)c(Cl)c1)C(=O)CS2(=O)=O (stereo not given),-15%
COCCN[C@H]1[C@@H]2OC[C@@H](O2)[C@@H](NCc2ccc(-c3ccccc3)cc2)[C@@H]1O,10µM*
CCCCN(C)CCCNC(=O)C1CCN(c2nc3ccc(CC)cc3s2)CC1,11µM*
O=C(CSc1nc(=O)[nH]c2c1CCC2)NCc1ccccc1,10%
O=C1NC2(CCCN(C(=O)c3ccccc3F)C2)COc2ccccc21 (stereo not given),-22%
COCCCNc1ccc2nnc(-c3ccc(C)cn3)n2n1,i
COc1ccccc1OC1(C(=O)O)CCN(Cc2ccccc2F)CC1,4%
COc1ccc(NC(=O)CSc2c3c(nc4ccccc24)CCC3)cc1Cl,51%
COCC1CN(C(=O)CCc2cccc(OC)c2)CC12CCOCC2 (stereo not given),i
O=C(Nc1ccc(Cl)cc1F)c1cc(S(=O)(=O)NC2CCCCCC2)ccc1F,i
COc1ccc(OCc2nnc(C(=O)N3CCC[C@@H]3c3nc4ccccc4[nH]3)n2-c2ccccc2)cc1,i
COCCN1CCCC1c1nc(C2CN(C(=O)c3ncccc3C)C2)no1 (stereo not given),i
COC(=O)c1cc(CN2CCCC3(CCNC3)C2)ccc1O (stereo not given),-17%
Cn1cncc1-c1nnc([C@H]2CCN(C(=O)c3ccncc3)C2)o1,-4%[44.1 µM]
COCC1CN(C(=O)CCn2nc(C)cc2C)CC12CCOCC2 (stereo not given),30%
CCOC(=O)CCNC(=O)N1CCC(N2C(=O)C3(CCCC3)C2c2scnc2C)CC1 (stereo not given),-12%
SMILES,Pf Dd2 growth
CC(=O)NC1(C)CCCN(Cc2ccc(Oc3ccccc3)cc2)C1 (stereo not given),i
COc1ccccc1C(=O)N1CCC2(C1)C(=O)Nc1ccccc12 (stereo not given),1%
CC1(c2ccccc2)N(Cc2cccnc2)C(=O)OC12CCN(C(=O)Cc1ccccc1)CC2 (stereo not given),i
CC(C)OCCCN1C(=O)c2[nH]nc(-c3ccccc3O)c2C1c1cccc(OCc2ccccc2)c1 (stereo not given),5.6µM*
Cc1cn2nc(C(=O)N3CCCCC3)cc2c(N(C)Cc2ccccc2)n1,7.1µM*
CC(=O)N1CCC(NC2(Cc3cc(CN(C)Cc4ccccc4)on3)COC2)CC1,-13%[44.1 µM]
CC(O)c1cc2n(n1)CCN(C1CCN(C(=O)c3cnccn3)CC1)C2 (stereo not given),-5%
Cc1oc2c(c1C(=O)N1CCCCCC1)CN(Cc1cccc(F)c1)CC2,4µM*
OCC1(CN2CCCC2)CCN(Cc2cc(F)cc(F)c2)CC1,i
COc1ccc(-c2n[nH]c3c2C(c2ccccn2)N(C)C3=O)cc1 (stereo not given),-13%
c1ccc(-c2cc(CC3(NCC4CCCCC4)COC3)no2)nc1,i
CC(=O)c1cc(CN2CCC3(CC2)C(C(=O)O)CC(=O)N3C)cs1 (stereo not given),-5%
COc1ccc(N2C(=O)CSC23C(=O)N(Cc2ccc(C)cc2)c2ccccc23)cc1Cl (stereo not given),-19%
COc1cc(OC)c(NC(=O)COc2ccccc2-c2nnc(-c3ccccc3)o2)cc1Cl,12%
CCOCCn1c(=O)n(CCn2cc(Cl)cn2)c2cc(C(=O)O)cnc21,14%
O=C(Nc1ccccc1)Nc1ccc(-c2nnc3n2CCCC3)cc1,31%
CCN1CC(c2ccccc2)CC2(CCN(C(=O)c3cnn(C)c3)CC2)C1 (stereo not given),2%
CC(C)(C)NC(=O)N1CCCC1c1noc(COc2ccc(F)cc2)n1 (stereo not given),-23%
Cc1ccc(-c2nnc(Nc3cccc(Br)c3)c3ccccc23)cc1S(=O)(=O)N1CCN(C)CC1,7.9µM*
COCC(=O)Nc1ccc([C@H]2OCC(=O)N(Cc3scnc3C)[C@@H]2CO)cc1,6%[44.1 µM]
CC(NC(=O)Cc1cccn1-c1cccc(Cl)c1)c1ccccn1 (stereo not given),i
COc1ccc(NC(=O)CCCSc2nc(-c3ccco3)cc(C(F)(F)F)n2)c(OC)c1,i
O=C(NC1CC1)[C@@H]1CN(Cc2ccc(OC(F)(F)F)cc2)C[C@H]1CO,13µM*
Cn1c(CNC(=O)Cn2nc3c(cc2=O)CCCCC3)nc2ccccc21,-7%
O=C(c1ccn[nH]1)N1CCN(Cc2cnn3cccnc23)CC(O)C1 (stereo not given),-9%
SMILES,Pf Dd2 growth
O=C1NCN(Cc2ccc(Cl)cc2)C12CCN(Cc1cccc3ccccc13)CC2,-29%
CCN1C(=O)c2ccccc2S(=O)c2ccc(C(=O)N3CCN(c4cc(Cl)ccc4C)CC3)cc21 (stereo not given),8.9µM*
CC(=O)c1ccc(NC(=O)c2cnn(-c3cccc(F)c3)c2-n2cccc2)cc1,4%
Cc1ccc(C(=O)N2CCC3(CC2)CCN(Cc2cccs2)c2ccccc2O3)cc1,-17%
Cc1cc(C[C@@H]2COC[C@@H]2NC(=O)COc2cccc(C)c2C)on1,0%
CCOc1ccc2c(c1)NC(c1ccc(OCC)c(OCC)c1)=NC(c1ccc(F)cc1)=N2,13µM*
CC(=O)N1CCCC1c1nc(C2CN(S(=O)(=O)c3cccnc3)C2)no1 (stereo not given),-21%
CC(C)c1ccc(NC(=O)Cn2c(=O)n(CC3CCC(C(=O)NCCc4ccccc4)CC3)c(=O)c3ccccc32)cc1 (stereo not given),3.2µM*
COc1ccc(Nc2c3c(nc4nncn24)CCC3)cc1OC,i
COc1ccc(NC(=O)c2ccc3c(c2)OCCN(c2ccccc2)C3)c(F)c1,10µM*
O=C1CCN(C(=O)C2CCCC2)CCCC(c2nc(-c3ccccc3)no2)CCN1 (stereo not given),i
Cc1ccc(CNC(=O)CCC[C@@H]2[C@H]3CCCN4CCC[C@@H](CN2Cc2ccccc2)[C@@H]34)o1,3.5µM*
CCCS(=O)(=O)N1C[C@@H](Oc2cccnc2)C[C@@H]1C(=O)N1CCOCC1,28%
CN1CCC(C(=O)N2CCC3(CC2)OC(=O)N(Cc2ccccc2F)C3(C)c2ccccc2)CC1 (stereo not given),5.6µM*
CCCOC(=O)c1c(NC(=O)c2nc3ncccn3n2)sc(C(N)=O)c1C,3%
O=C(c1ccc(CSc2nc3ccncc3n2Cc2cccc(F)c2)cc1)N1CCCCCC1,8.9µM*
CCCNC(=O)c1cc2sc(C)c(CN3CCCCC3)c2[nH]1,-24%
CCOCCCNC(=O)C(c1ccccc1)N1Cc2ccccc2C1=O (stereo not given),i
COCCn1c(COc2ccc(S(C)(=O)=O)cc2)nnc1C1CC(N)C1 (stereo not given),-17%
Cc1ccc(CNC(=O)c2ccc(Cn3c(SCc4ccccc4F)nc4cccnc43)cc2)cc1,i
Cn1nccc1C(=O)N1CCCN(S(C)(=O)=O)c2ccccc21,-13%
COCc1cc(CC2(NCc3ccc(OC)cc3)COC2)no1,-12%[44.1 µM]
CC(NC(=O)c1ccc2nc(CCc3ccccc3)oc2c1)c1ccccc1 (stereo not given),-22%
CC(=O)NCCC(=O)N1Cc2ccccc2CC2(CCN(Cc3cccnc3)C2)C1 (stereo not given),9%
